Measurements: the supplement of paper PMC3334620
Whole data set: some 33,000 sequences, median “E-score (-0.5 to 0.5)” near -0.0014, cut for the highest 2% near 0.25. The full list was thinned out, with the highest values kept by preference.

These sequences were tested against T1, Cad1 (UniProt P24813) (assay: PBM E-score (8-mer binding enrichment) (E-score (-0.5 to 0.5)); higher = stronger / more preferred TF binding). Conditions: protein concentration: 100 nM; construct: GST-full length.
T1 sequence: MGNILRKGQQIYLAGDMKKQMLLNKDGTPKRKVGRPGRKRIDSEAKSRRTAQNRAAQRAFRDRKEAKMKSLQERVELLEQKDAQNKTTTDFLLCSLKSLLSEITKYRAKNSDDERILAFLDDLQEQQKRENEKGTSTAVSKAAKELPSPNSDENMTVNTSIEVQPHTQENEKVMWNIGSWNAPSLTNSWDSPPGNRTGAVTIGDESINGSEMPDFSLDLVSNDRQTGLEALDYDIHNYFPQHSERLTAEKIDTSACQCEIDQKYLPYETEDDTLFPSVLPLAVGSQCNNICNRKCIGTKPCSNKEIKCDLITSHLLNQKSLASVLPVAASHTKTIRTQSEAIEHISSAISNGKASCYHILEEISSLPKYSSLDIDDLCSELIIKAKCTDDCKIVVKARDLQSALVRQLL
Summary of the method: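 The E-score, a modified Wilcoxon-Mann-Whitney statistic, was computed by the Universal PBM Analysis Suite for every ungapped eight-base word pooled with its reverse complement. Scans behind it were normalised with masliner after bound GST-tagged yeast transcription factors were detected with fluorescent anti-GST. The proteins, at about 100-200 nM, had been applied to universal all-10-mer Agilent arrays made double-stranded by primer extension.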

Sequence	PBM E-score
TGTCCGAA	0.266
AAATCGTA	-0.0277
ATTGTCCC	-0.0923
CTAACGGA	0.294
ACTTAATA	0.186
CGCGCGCG	0.214
GCGTTAAC	0.257
CGAGTGTA	-0.0885
GAGTAATA	0.198
CAAGTCCA	-0.0962
TAAGCTGA	0.208
AATTAATG	0.242
GGAAGAAA	-0.0518
CCGATTGA	0.144
ATAACAAG	0.205
CGGCTTTA	-0.151
AGTTCATC	0.0446
AGGCTACA	0.00724
AAATATAT	0.305
AGAAATTC	0.13
ATTTTCCC	0.00868
AGAGTTTG	0.0139

Sequence	PBM E-score
ACATAATA	0.178
ACTGACAC	-0.0887
ACGAAAAT	0.189
ATTACGAG	0.0536
CATTTTAC	0.198
AGCAATCC	-0.214
GCTTACAA	0.308
AACGGGAC	-0.148
GCTAATGA	-0.0534
GACTAAGA	0.0179
CCCTGAAC	0.229
CCGGAAAC	0.125
CCAGGACA	0.0769
CTGTTCGA	-0.08
GTAATATA	0.327
ATTGATTG	0.133
ACACGCGA	0.143
AGTGTAGC	-0.0088
AGTAATTC	0.23
GGTAGTAC	-0.0112
CAATTTGA	-0.0156
ACTATAGT	0.293

Sequence	PBM E-score
ATTACAAG	0.0206
ACGGAAAT	0.288
ACATCGAA	0.169
GGCGCAGA	0.00055
AGTCAAGA	0.121
CTAATAAA	0.0515
CTTTGCAA	0.0374
ACGCACCC	-0.147
GCACGTGC	0.32
GTGTAATA	0.194
GTATCAAC	-0.0681
ACGAAAAA	-0.045
GCATTCAA	0.0687
GTTAATCA	0.318
ATTCATGA	0.0482
ACCCGGAC	-0.179
GACTCAAA	-0.0319
ATCGATGA	0.13
ACGGAAAC	-0.0435
CCCAGCGG	-0.264
ACAAGCGG	0.0904
AGAGTTGG	-0.0857

Sequence	PBM E-score
ATTTGATC	-0.0183
GAACCTGC	-0.018
TAATGATA	0.251
GCTCAGCC	-0.143
ATTGAGTC	0.0114
TGGAGAAA	-0.151
CCAAATCA	-0.041
AAATATGC	0.069
AAATTACT	0.314
ATCGCGCG	0.282
TTAATTAA	0.0562
GGAAGCGA	-0.0787
ACGTCCGA	-0.0154
CAAGCACG	0.152
CGTGCCAC	-0.091
CCGCGCCG	0.174
GGAAAGAA	-0.177
GGAATGAC	-0.179
ACTATTAC	0.149
ATTACACA	0.284
